# An excerpt weighted towards active compounds, which were near 3.6% of everything screened.
# Rango complex inh: qHTS Assay for Inhibitors of Rango (Ran-regulated importin-beta cargo) - Importin beta complex formation; Rango CFP/YFP FRET sensor + importin beta, 45 min; Potency, µM (series often up to 92.2 µM), for the others: top-dose inhibition of complex formation; 340,000 tested, 0.031% active; AID 540263, 2011; calls by dose curve;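 also: potency is read from the fitted curve at half-maximal effect; 0% = DMSO wells and 100% = buffer wells lacking importin beta; nearly all actives have a fitted effect of over 15% in size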
#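 Inhibition scored from the CFP 486 nm/YFP 530 nm FRET ratio 45 min after adding 0.125 microM importin beta to 50 nM Rango biosensor preincubated 5 min with compound (room temperature, PBS with DTT, Tween-20, BSA). No-importin wells as positive control.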
# PLK1 PBD inh: qHTS for Inhibitors of PLK1-PDB (polo-like kinase 1 - polo-box domain): Primary Screen; Potency, µM, for inactives: max response, negative = inhibition, hits mostly inhibitors; AID 720504, 2013; Serine/threonine-protein kinase PLK1 (Homo sapiens), P53350; 360,000 tested, 2.8% active; Plk1 PBD binding of FITC phosphopeptide, fluorescence polarization; also: potency is read from the fitted curve at half-maximal effect; series mostly up to about 57 µM; % is scaled to controls: 0 for no effect and ±100 for the full control effect; nearly all actives have a fitted effect of over 65% in size
# Target sequence (P53350 whole entry, looked up, the tested form may be a part): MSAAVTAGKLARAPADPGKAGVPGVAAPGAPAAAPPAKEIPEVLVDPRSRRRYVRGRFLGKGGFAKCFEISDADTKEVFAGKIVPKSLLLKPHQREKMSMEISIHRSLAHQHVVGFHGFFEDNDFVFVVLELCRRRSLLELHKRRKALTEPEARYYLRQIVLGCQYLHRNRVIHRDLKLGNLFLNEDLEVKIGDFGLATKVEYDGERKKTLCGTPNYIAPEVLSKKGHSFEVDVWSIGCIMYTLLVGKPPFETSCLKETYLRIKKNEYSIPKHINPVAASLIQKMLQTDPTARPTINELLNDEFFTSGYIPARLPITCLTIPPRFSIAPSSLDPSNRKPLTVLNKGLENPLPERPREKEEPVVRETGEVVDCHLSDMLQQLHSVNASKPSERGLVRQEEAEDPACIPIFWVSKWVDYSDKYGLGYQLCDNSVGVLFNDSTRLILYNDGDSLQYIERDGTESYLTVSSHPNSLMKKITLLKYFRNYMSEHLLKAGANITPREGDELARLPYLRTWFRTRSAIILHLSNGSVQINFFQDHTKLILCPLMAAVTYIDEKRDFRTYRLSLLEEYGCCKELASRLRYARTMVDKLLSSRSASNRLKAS
# Rango release inh: qHTS Assay for Inhibitors of RanGTP induced Rango (Ran-regulated importin-beta cargo) - Importin beta complex dissociation; Snurportin-1 (Homo sapiens) + GTP-binding nuclear protein Ran (Homo sapiens) + Importin …; Biochemical FRET Rango-importin beta, RanGTP-induced dissociation; Potency, µM (doses to about 46.1 µM), for the others: at the highest dose activity change, negative = inhibition; 340,000 tested, 0.071% active; AID 540253, 2011; calls by dose curve; also: potency is read from the fitted curve at half-maximal effect; % of control where 0% means no effect; nearly all actives have a fitted effect of over 45% in size
#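 Rango (0.1 uM)–importin beta (0.25 uM) complex; RanGTP-RCC1 trigger; 45 min RT; CFP/YFP FRET read.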
# VDR inhibitor: Inhibitors of the vitamin D receptor (VDR): qHTS; Potency, µM, inactives show max response, negative = inhibition, most hits filed as inhibitors; Vitamin D3 receptor (Homo sapiens), P11473; 400,000 tested, 0.93% active; VDR-SRC2-3 peptide fluorescence polarization, 2 h; also: potency is read from the fitted curve at half-maximal effect; % is scaled to controls: 0 for no effect and ±100 for the full control effect
#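 Compounds are added to VDR with labelled SRC2-3 coactivator peptide and held 2 h at room temperature. Inhibition of the VDR–peptide interaction is then read as a change in fluorescence polarization.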
# PI5P4Ka inh: qHTS for Inhibitors of phosphatidylinositol 5-phosphate 4-kinase (PI5P4K); max response, %; PI5P4Kalpha enzyme, ADP-Glo luminescence, 60 min; active compounds read low; 330,000 tested, 1.2% active; Phosphatidylinositol 5-phosphate 4-kinase type-2 alpha (Homo sapiens), P48426; active = max response of -50% or lower; inconclusive = between -30% and -50%; inactive = -30% or higher; also: value at the top dose of about 77 µM; % is scaled to controls: 0 for no effect and ±100 for the full control effect
#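 Reactions run in 0.038 M HEPES pH 7.4, 0.28 mM EGTA, 0.1% CHAPS and 5% DMSO, with PI5P4Kalpha, substrate, compound and 5 microM ATP final, one hour at room temperature. Readout is ADP-Glo luminescence.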
# GCN5L2 inh: qHTS Assay for Inhibitors of GCN5L2. Histone acetyltransferase KAT2A (Homo sapiens), Q92830. GCN5L2 HAT assay, ThioGlo1 CoA-SH fluorescence. Potency, µM (titrated, usually from 58.9 µM), for the others: at the highest dose activity change, negative = inhibition, hits mostly inhibitors. 390,000 tested, 0.21% active; also: potency is read from the fitted curve at half-maximal effect; % is scaled to controls: 0 for no effect and ±100 for the full control effect
#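 Enzyme at 20nM final was mixed with library compounds for 15 min at room temperature. Peptide H3(1-25) at 75uM, acetyl-CoA at 70uM and ThioGlo1 at 50uM were then added. Plates were read immediately and after 20 min (Ex340nm/Em540nm).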
# * = called active by the depositor; ? = inconclusive; / = not tested or not shown; ! = repeats disagree. Unless noted, calls follow the shape of the dose curve; as a rule, active = well fitted curve in the direction sought with a large enough effect; inconclusive = small, poorly fitted or top-dose-only effect, or another doubt; inactive = no such curve, though single readings can be large; an effect the other way counts as inactive or inconclusive.
SMILES,Rango complex inh,PLK1 PBD inh,Rango release inh,VDR inhibitor,PI5P4Ka inh,GCN5L2 inh
COC(=O)C1=Nc2ccccc2/C1=C\c1c(O)n(-c2ccc(OC)cc2)c(=O)[nH]c1=O,-5.7%,3.36µM*,0.4%,?,/,-23.2%
O=C(Cc1ccc(Br)cc1)N1CCN(Cc2ccccc2)CC1,-1.5%,-9.7%,-18.9%,?,1.8,0.2%
Cn1cc(/C=C(\C(=O)O)C(C(=O)O)=C2CCCCC2)c2ccccc21,1.1%,15µM*,3.5%,?,-29.6,4.5%
COc1ccc2c3c1O[C@H]1[C@@H](O)C=C[C@H]4C(C2)NCCC341 (stereo not given in full),/,/,/,-12.1%,/,-3.1%
CCOc1cc(/C=C(\C#N)C(=O)NCC2CCCO2)ccc1OCC(N)=O (stereo not given),3.8%,29.9µM*,-5.2%,-26.4%,-3.8,-8.0%
CC(C)CC1C(=O)N2CCC[C@H]2[C@]2(O)O[C@](NC(=O)[C@@H]3C=C4c5cccc6[nH]c(Br)c(c56)C[C@H]4N(C)C3)(C(C)C)C(=O)N12 (stereo not given in full),/,/,/,-19.7%,/,/
CCC(=O)N1CC(=O)Nc2ccc(C)cc2C1c1ccc(F)cc1 (stereo not given),/,/,/,-18.7%,/,-3.9%
Nc1ncnc2c1ncn2[C@@H]1O[C@H](COP(=O)(O)OP(=O)(O)OP(=O)(O)O)[C@H]2OC3(O[C@H]21)C([N+](=O)[O-])=CC(=[N+]([O-])[O-])C=C3[N+](=O)[O-] (stereo not given in full),/,/,/,?,/,-6.7%
CCn1nc(/C=C/c2ccccc2)nc2c(=O)n(C)c(=O)nc1-2,2.6%,23.8µM*,-14.4%,?,0.4,-2.4%
COc1ccc(OC)c(-n2c(O)c(/C=C3\C(C)=Nc4ccccc43)c(=O)[nH]c2=O)c1,-2.7%,?,-12.2%,-1.4%,-14.9,-3.7%
CCOC(=O)[C@]12Cc3c(cc(OC)c(OC)c3OC)[C@H]1N(C)C(=O)c1cc(OC)ccc12,/,13.4µM*,/,/,0.5,/
CN1CCCCC1Cn1cc(C(=O)c2cc([N+](=O)[O-])ccc2I)c2ccccc21 (stereo not given),/,/,/,-12.1%,/,8.5%
COC(=O)[C@@H]1C[C@H](OC(C)=O)C(=O)[C@H]2[C@@]1(C)CC[C@H]1C(=O)O[C@H](c3ccoc3)C[C@]21C,/,/,/,?,/,-3.9%
CC(=O)N1CCN(c2ccc(OCC3CO[C@@](Cn4ccnc4)(c4ccc(Cl)cc4Cl)O3)cc2)CC1 (stereo not given in full),/,/,/,?,/,-1.6%
CNCC(O)c1ccc(OC(=O)C(C)(C)C)c(OC(=O)C(C)(C)C)c1 (stereo not given),1.2%,-13.8%,21.1%,-11.2%,20.8,0.9%
O=c1[nH]c(=O)n(-c2ccccc2)c(O)c1/C=C1/C(c2ccccc2)=Nc2ccccc21,?,10.6µM*,-14.0%,?,-3.2,-1.7%
CC(=O)N1C[C@H](O)C[C@H]1C(=O)O,1.2%,?,-0.5%,-11.4%,-6.8,3.3%
N#CC(C#N)=Cc1ccc(O)cc1,/,/,/,50.1µM*,/,?
CC/C(=N\NC(=O)c1ccccc1)c1c(O)n(C2CCCCC2)c(=O)[nH]c1=O,0.3%,-14.5%,5.4%,-19.4%,-56.6*,-8.6%
O=C(Cc1ccccc1)N1CCN(Cc2cccc(Br)c2)CC1,-1.1%,26.7µM*,25.7%,-25.3%,-11.1,2.0%
CCOC(=O)[C@]12Cc3cc(OC)ccc3[C@H]1N(Cc1ccccc1)C(=O)c1cc(F)c(F)cc12,?,-11.9%,-9.0%,-6.6%,11.0,/
OCC(Br)(Br)Br,/,/,/,3.7%,/,3.3%
Cc1ccc(/C=C2\C(=O)NC(=O)N(CC3CCCO3)C2=O)s1 (stereo not given),-0.1%,4.74µM*,10.0%,?,?,-2.7%
C/C(=N\NC(=O)c1ccccc1)c1c(O)n(Cc2ccccc2)c(=O)[nH]c1=O,0.0%,1.9%,0.4%,-13.3%,-68.1*,?
Cn1cc(C=C(C#N)C#N)c2ccccc21,?,15.8%,?,-26.2%,-0.9,-9.9%
SMILES,Rango complex inh,PLK1 PBD inh,Rango release inh,VDR inhibitor,PI5P4Ka inh,GCN5L2 inh
O=C(Cc1cccc(C(F)(F)F)c1)N1CCN(CC(=O)N2CCCC2)CC1,1.3%,-7.5%,-0.6%,-3.9%,12.4,-1.4%
c1ccc2sc(C3(N4CCCC4)CCCCC3)cc2c1,/,/,/,-23.8%,/,-12.8%
O=C(Nc1ccccc1C(F)(F)F)c1cccn(Cc2ccccc2)c1=O,/,/,/,6.8%,/,0.0%
CC[C@@]1(O)C(=O)OCc2c1cc1n(c2=O)Cc2cc3c(O)cccc3nc2-1,/,/,/,10.0%,/,?
COc1ccc(C=C2C(=O)NC(=S)NC2=O)cc1OC,-2.3%,21.2µM*,28.5%,39.8µM*,-50.5*,/
CCOC(=O)[C@]12Cc3ccccc3[C@H]1N(C(C)C)C(=O)c1cc(OC)ccc12,/,7.52µM*,/,/,-0.9,/
O=C(O)c1cc[c]([Hg][Cl])cc1,-0.8%,0.238µM*,-1.4%,10µM*,-57.7*,0.251µM*
CN1C(CC(=O)c2ccccc2)CCCC1CC(O)c1ccccc1 (stereo not given),3.2%,-11.6%,15.8%,89.1µM*!,3.7,10.3%
CCOC(=O)[C@]12Cc3cc(C)ccc3[C@H]1N(C(C)C)C(=O)c1ccccc12,/,10.6µM*,/,/,-7.9,/
CCOC(=O)[C@]12Cc3cc(C)ccc3[C@H]1N(Cc1ccccc1)C(=O)c1cc(F)c(F)cc12,/,10.6µM*,/,/,8.1,/
c1cc[n+]2c(c1)-c1cccc[n+]1CC2,/,/,/,-0.3%,/,39.3%
Cc1ccccc1C(=O)NNC(=S)NC(=O)COc1ccccc1,0.9%,29.9µM*,6.8%,?,/,?
CCN(CC)c1ccc(/C=C2\C(=O)NC(=O)N(CC3CCCO3)C2=O)cc1 (stereo not given),?,?,-3.1%,-5.0%,-18.2,-5.3%
CCCCC/C=C\C/C=C\C/C=C\CCCCC(=O)NCCO,/,/,/,1.3%,/,/
O=C(O)c1cc(O)c(O)c(O)c1,/,/,/,50.1µM*!,/,?
Cc1o[nH]c(=O)c1C[C@H](N)C(=O)O,/,/,/,15.4%,/,0.0%
COC(=O)C1=Nc2ccccc2/C1=C\c1c(O)n(C)c(=O)n(C)c1=O,-4.3%,4.74µM*,?,?,-70.1*,-5.8%
C[C@@H]1CC[C@H]2[C@@H](C)C(=O)O[C@@H]3OC4(C)CC[C@@H]1[C@]32OO4,/,/,/,-1.4%,/,1.0%

# Screening results: PubChem, National Center for Advancing Translational Sciences (NCATS)
